Data reported in paper PMC4336329 (PLoS ONE, 2015).
The whole screen tested about 310,000 compounds, of which about 14,000 (4.5%) showed an effect of 50% or more. Effects have a minus sign here. The sample holds strong results, similar compounds and a random draw of the others, so the mix is not that of the screen.

These compounds were tested against human ether-à-go-go-related gene (hERG) potassium channel (human, UniProt Q12809) (assay: primary screen, population patch clamp on CHO cells stably expressing hERG; higher = less effect of the substance).
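Also: peak tail current of the secondary pulse compared with the same well before compound.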

Sequence of human ether-à-go-go-related gene (hERG) potassium channel (Q12809 whole entry, looked up): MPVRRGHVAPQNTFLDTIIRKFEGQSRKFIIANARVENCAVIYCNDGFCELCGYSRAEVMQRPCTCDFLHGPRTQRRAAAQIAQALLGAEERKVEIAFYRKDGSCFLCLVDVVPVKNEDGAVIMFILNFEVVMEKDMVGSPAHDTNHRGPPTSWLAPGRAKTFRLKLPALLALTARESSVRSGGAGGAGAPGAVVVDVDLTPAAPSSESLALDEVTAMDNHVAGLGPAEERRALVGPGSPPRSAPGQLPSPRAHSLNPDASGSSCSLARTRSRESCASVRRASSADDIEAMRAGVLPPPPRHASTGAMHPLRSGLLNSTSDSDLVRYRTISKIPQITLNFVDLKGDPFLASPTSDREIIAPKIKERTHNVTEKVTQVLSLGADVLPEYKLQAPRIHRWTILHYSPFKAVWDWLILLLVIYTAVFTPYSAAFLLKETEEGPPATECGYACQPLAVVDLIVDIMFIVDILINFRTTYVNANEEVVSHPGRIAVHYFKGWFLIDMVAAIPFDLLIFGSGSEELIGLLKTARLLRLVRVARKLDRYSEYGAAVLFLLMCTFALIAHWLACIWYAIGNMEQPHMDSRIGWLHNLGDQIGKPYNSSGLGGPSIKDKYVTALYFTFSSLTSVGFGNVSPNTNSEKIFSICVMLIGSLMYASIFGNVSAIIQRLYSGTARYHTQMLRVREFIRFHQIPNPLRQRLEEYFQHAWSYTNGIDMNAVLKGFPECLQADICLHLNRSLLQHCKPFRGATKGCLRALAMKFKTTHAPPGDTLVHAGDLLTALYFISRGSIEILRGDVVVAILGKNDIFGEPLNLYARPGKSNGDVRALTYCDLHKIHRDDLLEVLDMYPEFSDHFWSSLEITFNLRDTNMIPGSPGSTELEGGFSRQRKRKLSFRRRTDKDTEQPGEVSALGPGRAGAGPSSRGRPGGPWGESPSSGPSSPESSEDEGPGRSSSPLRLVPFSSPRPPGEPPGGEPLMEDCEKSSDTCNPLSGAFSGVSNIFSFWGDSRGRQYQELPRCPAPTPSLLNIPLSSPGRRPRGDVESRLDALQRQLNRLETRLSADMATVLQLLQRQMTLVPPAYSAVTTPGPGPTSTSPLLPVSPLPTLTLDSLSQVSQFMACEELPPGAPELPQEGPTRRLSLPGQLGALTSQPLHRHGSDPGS

| SMILES | hERG current change (%, negative = inhibition) at 10uM [%] |
| --- | --- |
| Cc1c(Nc2c3ccccc3nc3ccccc23)c(=O)n(-c2ccccc2)n1C | -71 |
| CCn1cc(/C=C(\NC(=O)c2ccccc2F)C(=O)NCCCn2ccnc2)c2ccccc21 | -69 |
| O=C(COC(=O)/C=C/c1cccc(F)c1)Nc1ccc2[nH]c(=O)[nH]c2c1 | 9.96 |
| CC1=CSC2=NC(C(F)(F)F)(C(F)(F)F)NC(=O)N12 | -1.5 |
| CC(=O)c1cn(CC(=O)Nc2ccccc2F)c2ccccc12 | 2.54 |
| COc1ccc(CCN(C)C2CC(=O)N(c3ccccc3)C2=O)cc1OC (centres unmarked) | -5.77 |
| COCCCN(CC(=O)O)S(=O)(=O)c1cccc(Cl)c1 | 16.3 |
| Cl.O=C(O)C1=CCCNC1 | -54.4 |
| O=C(Oc1ccc2ccccc2c1)c1cncc(Br)c1 | -11.6 |
| CCNc1nc(OC)nc(SCC(=O)Nc2ccccc2)n1 | 17.2 |
| CCOC(=O)C1CCN(C(=O)COc2ccc(N(C)S(=O)(=O)c3ccc(C)cc3)cc2)CC1 | -57.7 |
| Cc1c(NC(=O)C(C)OC(=O)c2cccs2)c(=O)n(-c2ccccc2)n1C (centres unmarked) | 3.46 |
| CCC(=O)N1CCN(C(=O)c2ccccc2)CC1 | 1.82 |
| Cl.O=C(NCCCN1CCOCC1)c1c(O)c2ccccc2[nH]c1=O | -47.9 |
| CCCCNC(=O)CCn1nc(-c2ccccc2)ccc1=O | -40 |
| Cc1ccc(S(=O)(=O)NC(CC(=O)NCc2ccco2)c2ccco2)cc1 (centres unmarked) | -0.749 |
| O=C(NCCN1CCOCC1)c1cccc(Br)c1 | -3.21 |
| CCOc1ccnc(OCC)c1Br | 28.3 |
| Cc1ccc(C(=O)NCCC(=O)Nc2ccccc2C)cc1 | 19.5 |
| CC(C)CN1CCN(Cc2cccn2-c2ccc(Cl)cn2)CC1CCO (centres unmarked) | -64.6 |
| CCN1CCN(c2ccc(S(=O)(=O)N3CCCCC3)cc2NC(=O)c2ccc(F)cc2)CC1 | -56.5 |
| CCC(=O)n1nc(-c2ccccc2)nc1NCc1ccccc1 | 10.9 |
| CN1CCc2c(sc3c2C(=O)NC(c2ccc4c(c2)OCO4)N3)C1 (centres unmarked) | -16.5 |
